The record followed here is ChEMBL document CHEMBL4513141, “CO-ADD screening of NIH (USA) - Clinical Collection” (2021).

Entries with a potency or affinity are not part of this list.

This assay concerns Klebsiella pneumoniae. The following applies: Concentration 20 uM; ASSAY_TEST Inhibition of Bacterial Growth; detection method Absorption (OD600); MEDIA CAMHB; plate type 384well; NBS; CORNING #3640; time 18 hr.
A word on the Inhibition: it is how much of the control response was suppressed. `CCOC(=O)C1=C(C)NC(C)=C(C(=O)OC)C1c1cccc([N+](=O)[O-])c1` (stereo not drawn) [NITRENDIPINE] had an Inhibition of 3.96%. The compound `CN(C)CCCSc1ccccc1NC(=O)/C=C/c1ccccc1.Cl.O` displayed an Inhibition of 18.81%.

In turn, `CN1C(C(=O)Nc2ccccn2)=C(O)c2ccccc2S1(=O)=O.O` had an Inhibition of 9.7%. Under `Nc1ccc(S(=O)(=O)c2ccc(N)cc2)cc1` [DAPSONE] stands 5.01%; under `Cl.O[C@@H](c1cc(C(F)(F)F)nc2c(C(F)(F)F)cccc12)[C@H]1CCCCN1`, 14.04%. Under `Cl.O=c1n(CCCN2CCN(c3cccc(Cl)c3)CC2)nc2ccccn12` [TRAZODONE HYDROCHLORIDE] stands 4.82%; under `CCC(=O)OCC(=O)[C@@]1(OC(=O)CC)[C@@H](C)C[C@H]2[C@@H]3CCC4=CC(=O)C=C[C@]4(C)[C@@]3(Cl)[C@@H](O)C[C@@]21C` [BECLOMETHASONE DIPROPIONATE], 7.24%; under `CN(C)CC[C@@H](c1ccc(Cl)cc1)c1ccccn1.O=C(O)/C=C\C(=O)O` [DEXCHLORPHENIRAMINE MALEATE], 21.61%.

On to `COc1ccc2[nH]c([S+]([O-])Cc3ncc(C)c(OC)c3C)nc2c1` (stereo not drawn) [OMEPRAZOLE], for which the Inhibition was 7.63%. The result for `CNCCCN1c2ccccc2CCc2ccccc21.Cl` [DESIPRAMINE HYDROCHLORIDE] reads 6.09%; that for `NNC(=O)c1ccncc1` [ISONIAZID], 6.54%; that for `CC1CCN(CCCC(=O)c2ccc(F)cc2)CC1.Cl`, 24.05%.

In turn, `CC(C)NCC(O)COc1ccc(CC(N)=O)cc1` (stereo not drawn) [ATENOLOL] returned an Inhibition of 8.57%.
